About 79,000 compounds went through this panel and 15% of them were active in at least one assay; those are over-represented in the sample as a whole. Active and inactive are the calls of the source. Cut-off read from the data, not from the text of the source: active = growth inhibition above about 70%; inactive = the rest.

A short description of this test: NCI Yeast Anticancer Drug Screen. Data for the bub3 strain (AID 167). The following applies: S. cerevisiae bub3 mutant strain, active compounds read high; at 50.0 µM unless noted. The protocol:
Growth inhibition of yeast strains with defined genetic alterations is measured as a screen for potential anti-cancer activity. Selected strains with alterations in DNA damage repair or cell cycle control were exposed to compounds and growth inhibition was measured relative to vehicle treated controls. The strain used in this assay is bub3
Consider `COc1ccccc1CN1CCCN(Cc2ccccc2OC)C1c1ccc(N(C)C)cc1`, for which the growth inhibition is 14.3% (inactive). The result for `C=C(C)C1CCC2(C)CCC(=O)C(C)=C2C1` (stereo not given) reads -6.1% (inactive); that for `CCOC(=O)c1ccc(NC(=O)Nc2ccc(F)cc2)cc1`, 32.5% (inactive). Take `Cn1c(O)c(N=NC(=O)Cc2c[nH]c3ccccc23)c2ccccc21`: the growth inhibition is -2.2% (inactive). The result for `CCCCNC(=S)Nn1c(-c2ccccc2)nc2ccccc2c1=O` reads -31.9% (inactive).

For `CNC(=O)c1n[nH]nc1Sc1c([N+](=O)[O-])ncn1C`, the growth inhibition was -20.6% (inactive).

`COc1cc2c(cc1OC)[C@H](c1cc(OC)c3c(c1)OCO3)[C@H]1C(=O)OCC1C2` (stereo not given in full): the growth inhibition is 30.6% (inactive). With `CC(C)CCNc1ccccc1`, the growth inhibition is 3.55% (inactive).

In the case of `CCC(O)c1ccc(OCc2ccccc2)c(OC)c1` (stereo not given), the growth inhibition was -4.05% (inactive).

Regarding `COC1(OC)CC2C(=O)N(Cc3ccccc3)C1CC2S(=O)(=O)c1ccccc1` (stereo not given), the growth inhibition is -2.3% (inactive). For `CN(C)CC[N+]1=Nc2cccc3cccc(c23)N1`, the growth inhibition was -6.2% (inactive). Then `COc1cccc(C2C(C(=O)Nc3cc(=O)n(C)c(=O)n3C)=C(C)NC(C)=C2C(=O)Nc2cc(=O)n(C)c(=O)n2C)c1O`, with 2.55% (inactive). Regarding `C/C(=N\NC(=O)c1ccncc1)c1cc(Cl)ccc1Cl`, the growth inhibition is 0.35% (inactive). Then `COc1ccc(N=Nc2nc(N)c(C(N)=O)[nH]2)cc1`, with 5.7% (inactive).

Take `CC(CC(C)C(=O)O)C(=O)O` (stereo not given): the growth inhibition was -47.8% (inactive).

Regarding `COc1cc(C2c3cc4c(c(OC5OC(CO)C(O)C5O)c3CC3COC(=O)C32)OCO4)cc(OC)c1OC` (stereo not given), the growth inhibition is -0.95% (inactive). The result for `O=[n+]1c2c(n([O-])c3ccccc31)CCCCCCCCCC2` reads 0.95% (inactive); that for `CCc1cc(N(C)C)ccc1N=Nc1ccc([N+](=O)[O-])cc1`, 9.1% (inactive). The result for `OC/C(Br)=C(\Br)CO` reads -28.6% (inactive); that for `NNC(=O)c1c(O)ccc2ccccc12`, -4.2% (inactive); that for `COc1ccc(/C=C(/NC(=O)c2ccccc2)C(=O)O)c(OC)c1`, -10.1% (inactive). As to `O=C(c1cccc(C(=O)N2CCOCC2)n1)N1CCOCC1`, the growth inhibition was 5.15% (inactive). Then `COC1=NS(=O)(=O)C2CCCCCCC2O1` (stereo not given), with 10.6% (inactive). `CCOc1ccc([N+](=O)[O-])cc1[N+](=O)[O-]`: the growth inhibition is -25.6% (inactive). The result for `O=C1CCCC/C1=C/C=C/c1ccccc1` reads -29.9% (inactive). The result for `CC(C)(C)SC(=S)SCC(=O)c1ccc(F)cc1` reads -1.65% (inactive). On to `Cc1c2c(c(C)c3c1C(=O)c1cc4c(cc1C3=O)OCO4)OCO2`, for which the growth inhibition is -31.9% (inactive). The result for `CSc1nc(N)c(I)c(Cl)n1` reads -14.6% (inactive); that for `CCOC(=O)c1ccc(N=C2S/C(=C\C(=S)Nc3ccccc3)N(c3ccccc3)C2=Nc2ccc(C(=O)OCC)cc2)cc1`, 19.2% (inactive).

With `CCC(C)C(O)C(C(=O)O)C1CCCCC1` (stereo not given), the growth inhibition is 23.9% (inactive). The result for `CS(C)=C(C(=O)c1ccccc1)/C(=C/C(=O)c1ccccc1)c1ccccc1` reads 43.6% (inactive); that for `O=C(C/C(=N/O)c1ccccc1)c1ccccc1`, 5.35% (inactive); that for `COc1cc2c(cc1C(C)c1ccc(Cl)cc1)OCO2` (stereo not given), 20.2% (inactive). Then `N#CC(C(=O)/C(=N/Nc1nc(=S)[nH]n1N)C(C#N)c1ccccc1)c1ccccc1` (stereo not given), with -19.1% (inactive); and `O=C(NCC1CC1)c1cccs1`, with -21.6% (inactive); and `O=C(NCCCl)c1ccc(Cl)c(Cl)c1`, with 12.8% (inactive).

Turning to `CCCCC/C(C=O)=C\c1ccccc1`, the growth inhibition was 18% (inactive).

As to `CC1=C(C)CC2(CCCCC2=O)S(=O)C1` (stereo not given), the growth inhibition was 15.8% (inactive). In the case of `CC1(CO)C2CCC(CC2)C1CO` (stereo not given), the growth inhibition is -5.1% (inactive). Regarding `N/C1=C/C(=O)NC(=O)c2c(c3ccccc3oc2=O)C1`, the growth inhibition is 7.3% (inactive).

For the origin of these results see PubChem BioAssay (NCI).
